High-throughput results (PubChem BioAssay)
PostGolgi yeast: growth inhibition of a yeast mutant, post-Golgi transport screen | post-Golgi transport phenotypic cell assay | inhibition, % at 10 µM | actives 0.9% (n = 98,000);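 further: yeast cells grown in 1536-well plates; yeast grown about 18 h at 30C before absorbance read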
MT1-MMP txn act: MT1-MMP promoter transcription activation; HT1080 MT1-MMP promoter luciferase reporter, luminescence, overnight; active compounds read high; AID 750; actives 0.16% (n = 86,000); activation factor at 10 µM;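 active means activation factor of at least 2 for MT1-MMP transcription at 10 µM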
PostGolgi ctrl: inhibits growth of the yeast control strain | efflux-deficient yeast background strain, growth absorbance A615, 16 h | inhibition, % at 10 µM | actives 5% (n = 98,000)
Measles CPE: protection of cells from measles virus; protection (pct of control), % at 4 µM; Measles virus-infected cells, CPE protection, absorbance; actives 1.5% (n = 140,000); in the data active means protection mostly above about 24%, no sharp cut-off; inactive means mostly below about 26%
The depositor's hits bear a star; nt = no result shown. In the library only some 5.3% were active in any assay of this set; here they are far more common. Unless noted, no stated cut-off is given here; in the data, active means inhibition above about 30%; inactive means the rest.

SMILES | PostGolgi yeast | MT1-MMP txn act | PostGolgi ctrl | Measles CPE
COC(=O)[C@H]1C[C@@H]1[C@H](NC(=O)c1cc(C)nn1C)c1ccccc1 | nt | 1.2 | nt | nt
Nc1cc(C(=O)O)c(Oc2ccc(Cl)cc2Cl)cc1C(=O)O | nt | nt | nt | 6.8
Cc1nc2c(C#N)c(C)[nH]n2c(=O)c1Cc1ccccc1 | 9.9 | 1.1 | 37.3* | 4.5
CC(Cc1cccs1)NC(=O)Nc1ccc(Cl)c(Cl)c1 (centres undefined) | -4.1 | 1.7 | 69.2* | 1.6
Nc1nc(-c2ccc3ccccc3c2)c(C2(O)C(=O)Nc3c(Br)cc(F)cc32)s1 (centres undefined) | -2.0 | nt | 12.3 | 11.2
CC1CN(C(=O)COC(=O)c2cccs2)CC(C)O1 (centres undefined) | 7.1 | 1.2 | 3.5 | 36.2*
CCN(CC)S(=O)(=O)c1ccc(C2=NOC3(C2)N(C)c2ccccc2C3(C)C)cc1 (centres undefined) | nt | nt | nt | 38.1*
Cc1cc(N2CCCCC2)nc(SCc2ccc(C#N)cc2)n1 | 1.0 | 1.1 | 40.4* | 3.4
CN(C)S(=O)(=O)N(Cc1ccc(Br)cc1)c1ccccc1 | 15.3 | 1 | 13.1 | 19.1
O=C(c1ccco1)N1CCN=C1SCc1cccnc1 | 30.1* | 1.2 | -2.1 | 11.3
Cc1nc2ccc(NC(=O)c3cccc(C(F)(F)F)c3)cc2o1 | 13.7 | nt | -1.6 | 60.7*
CCCCOC(=O)Cn1c(=O)c2c(nc(Br)n2Cc2ccccc2)n(C)c1=O | -13.8 | 1.2 | 22.9 | 3.8
O=C(Nc1ccccc1)c1cccc(C(F)(F)F)c1 | nt | nt | nt | 12.2
c1ccc(-c2nnc(N3CCN(c4ccccn4)CC3)c3ccccc23)cc1 | 8.0 | 1.1 | 68.7* | 5.9
Cc1ccc(-c2csc(NC(=O)CCCc3cccs3)n2)cc1 | nt | nt | nt | 7.0
COc1ccc(-c2cc(C(=O)NN)[nH]n2)cc1 | nt | nt | nt | 13.4
Cc1ccc(S(=O)(=O)N(CC(=O)N2CCC(C(N)=O)CC2)c2cccc(C(F)(F)F)c2)cc1 | 42.8* | 1.2 | 4.6 | 9.7
CN(C1CCCCC1)S(=O)(=O)c1ccc(NC(=O)C2CCCCC2)cc1 | -6.2 | 1.1 | 63.0* | 11.5
c1ccc(Nc2nc(N3CCOCC3)nc(N3CCOCC3)n2)cc1 | 4.3 | 0.9 | 32.2* | 10.4
O=C(c1ccc(Cn2c(=O)[nH]c3ccccc3c2=O)cc1)N1CCN(c2ccccc2)CC1 | 1.9 | 1 | 1.4 | 5.7
CCOc1cc(Br)ccc1S(=O)(=O)N1CCC(C(N)=O)CC1 | nt | nt | nt | 5.2
COc1cccc(C(=O)Nc2nc3c(s2)CN(C)CC3)c1 | 11.8 | 1.6 | -14.8 | 12.7
Cc1ccc(CNC(=O)COc2ccc(C(=O)c3ccc(F)cc3)cc2)cc1 | nt | nt | nt | 21.8
Cc1ccc(NC(=O)C2(c3ccccc3)CC2(Cl)Cl)cc1C (centres undefined) | 2.2 | nt | 19.7 | 9.3
CC(=O)CC(c1ccc([N+](=O)[O-])cc1)c1c(O)c2ccccc2oc1=O (centres undefined) | 1.1 | nt | 11.1 | 36.5*
SMILES | PostGolgi yeast | MT1-MMP txn act | PostGolgi ctrl | Measles CPE
N=C1N(/N=C/c2ccccc2)C(=Nc2ccccc2)C(=S)N1c1ccccc1 | nt | 2* | nt | 12.0
CNC(=S)N1N=C(c2ccc(C)cc2)CC1c1ccc(Br)cc1 (centres undefined) | -9.0 | 1.3 | 34.6* | 15.0
CCC/C=C(\CCC)C(NC(=O)c1ccc(-c2ccccc2)cc1)c1ccc(C(=O)OC)cc1 (centres undefined) | nt | 1.2 | nt | nt
O=S(=O)(c1ccc2ccccc2c1)N(CC(O)COCc1ccco1)c1ccccc1 (centres undefined) | 20.1 | 1.2 | 30.9* | 8.2
COC(=O)[C@@]1(Cc2ccc(OC)cc2)[C@H]2c3cc(C(=O)N(C)C)n(CCc4ccccn4)c3C[C@H]2CN1C(=O)c1ccccc1 | nt | 1.1 | nt | nt
COc1cc(OC)cc(C(=O)NCCn2ccc3ccccc32)c1 | 7.8 | 1.2 | -12.7 | 14.4
CCc1cc(C(=O)N=Nc2c(O)[nH]c3c(Br)cc(Br)cc23)c2ccccc2n1 | nt | nt | nt | 27.6
COc1ccc(/C=C/C(=O)NCCc2ccc(S(N)(=O)=O)cc2)cc1 | nt | nt | nt | 56.1*
CSc1nc(NCC(C)C)nc(N2CCOCC2)n1 | -2.8 | 1 | 8.2 | 35.8*
CCCCCNC(=O)CCc1ccccc1 | nt | 1.2 | nt | 52.6*
CC(C)C(c1nnnn1Cc1ccco1)N1CCN(c2cccc(Cl)c2)CC1 (centres undefined) | 2.0 | 1.1 | 21.0 | 3.7
Clc1ccc(Sc2cc(Cl)c(-c3ccccc3)nn2)cc1 | -11.6 | nt | 58.8* | 33.9
O=C(c1ccco1)n1c(=S)nc2ccccn21 | -11.6 | 1.5 | 26.9 | 15.2
Cc1cc(C(=O)OCC(=O)Nc2ccc(F)cc2F)c(C)o1 | 2.4 | 1 | 3.7 | 37.1*
COc1ccc(NC(C)=O)cc1NC(=O)CN1CCN(S(=O)(=O)c2ccc(C(C)C)cc2)CC1 | -1.0 | 1 | -0.9 | 1.1
CCN1N=C(c2ccccc2)Cn2c1nc1ccccc12 | 17.1 | 1.3 | 30.4* | 19.1
COC(=O)CSc1cnc2ccccc2n1 | -4.7 | nt | 31.9* | 0.9
CCOCCCn1cnc2c(c1=O)c1nc3ccccc3nc1n2-c1ccccc1 | -6.2 | 1 | 8.2 | 42.6*
COc1ccc(S(=O)(=O)Cc2ccc(C(=O)N3CCN(c4ccccc4F)CC3)o2)cc1 | -5.0 | 1.1 | 32.2* | 8.4
O=C(NCc1cccnc1)c1nnc(Cc2ccc(F)cc2)o1 | 8.4 | 1.1 | 40.1* | 7.4
Cc1ccc(Cn2ccc(NC(=O)c3cc(-c4ccccc4)on3)n2)cc1 | -1.7 | 1 | 0.0 | 9.4
Cc1noc2ncnc(Oc3ccc4ccccc4c3)c12 | -7.7 | nt | 31.1* | 8.8
S=C(Nc1ccccc1)Nc1ccc(OCc2ccc(Cl)cc2Cl)cc1 | -0.5 | nt | -10.3 | 16.1
COc1ccc(C2CC(=O)c3c(ccc4ccccc34)N2)cc1OC (centres undefined) | -0.8 | nt | 2.8 | 6.8
N#C/C(=N\Nc1ccc(Cl)cc1)C(=N)N1CCCCC1 | -23.7 | 1.2 | 4.6 | 3.6
SMILES | PostGolgi yeast | MT1-MMP txn act | PostGolgi ctrl | Measles CPE
O=C(Cn1ncc2c(=O)oc3ccccc3c21)N1CCN(c2ccccn2)CC1 | 35.2* | 1 | 11.6 | 36.3
CCN(CC)C(=O)CSc1nc(N)c(C#N)c(-c2cccs2)c1C#N | nt | 1.2 | nt | 2.9
N#C/C(=N\Nc1ccccc1Cl)C(=O)c1ccccc1 | -3.1 | nt | 48.2* | 20.4
Clc1ccc(-n2ncc3c(NCc4cccs4)ncnc32)cc1 | -2.4 | 1.6 | -13.1 | 11.5
Cc1ccc(-c2nnc(N3CCN(S(C)(=O)=O)CC3)c3ccccc23)cc1 | 5.8 | 1 | 7.5 | 12.5
CC1Cc2ccccc2N1C(=O)COC(=O)c1ccc(S(=O)(=O)N(C)C)cc1 (centres undefined) | 30.1* | 1.2 | 11.1 | 18.0
Cc1nnc(N2CCN(c3ccccc3)CC2)c2nn(-c3ccccc3F)c(C)c12 | nt | 1 | nt | nt
CCn1c(CNC(=O)COc2ccc(C(C)C)cc2)nnc1SCC(=O)Nc1ccccc1C(C)C | 2.3 | nt | 42.5* | 41.9
COc1cc2[nH]c(=S)n(CCN3CCOCC3)c(=O)c2cc1OC | -2.0 | 1.1 | 1.8 | 1.0
O=C(c1cn(-c2ccccc2)nc1-c1cccs1)N1CCOCC1 | 2.4 | 1.2 | -5.1 | 3.0
CCOC(=O)c1c(C)oc2c1cc(O)c1ccccc12 | -5.9 | 1.8 | 38.8* | 17.4
Cc1cc(C)cc(Nc2ncc3c(n2)CCCC3=O)c1 | 9.3 | 0.8 | 33.4* | 10.2
CCSc1nnc(NC(=O)c2cc(C)on2)s1 | 1.4 | 1.2 | 32.8* | 6.0
C[C@@H]1C=C[C@](Cc2ccccc2)(C(=O)NCCCNc2ncc(C(F)(F)F)cc2Cl)N1C(=O)c1ccccc1 | nt | 1.4 | nt | nt
O=S(=O)(c1ccc(Oc2ccc(-c3nnco3)cc2)nc1)N1CCC(Cc2ccccc2)CC1 | -10.4 | 1 | -0.7 | 43.3*
